Results filed as inconclusive are left out. Active and inactive are the calls of the source. The calls were made as follows, unless noted: active = hit-call score of the fitted dose curve at least 0.9, where 1 is the maximum; inconclusive = response in the unintended direction; inactive = score below 0.9.
Key:
[1] = ATG_TCF_b_cat_CIS: Attagene CIS-FACTORIAL HepG2 Assay for human T-Cell-Factor with beta-catenin (TCF/b-cat) (AID 2282965; active = hit-call score of the fitted dose curve at least 0.9, where 1 is the maximum; inactive = score below 0.9); conditions: HepG2 TCF/beta-catenin cis-reporter transcription, actives raise or lower the signal
In short: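 Cells of the HepG2 line carry transiently transfected reporter units whose promoters respond to endogenous factors. Twenty-four hours post-dosing, reporter mRNA induction is measured by fluorescent RT-PCR and capillary electrophoresis, with DMSO as baseline.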

[2] = ATG_TAL_CIS: Attagene CIS-FACTORIAL HepG2 Assay for human TAL Basal Promoter (AID 2282966; active = hit-call score of the fitted dose curve at least 0.9, where 1 is the maximum; inactive = score below 0.9;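 also: background control endpoint measuring basal TAL promoter reporter mRNA not a specific factor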); conditions: HepG2 Attagene cis-factorial TAL promoter reporter; actives raise or lower the signal
In short: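 HepG2, transient MRTU transfection, 24 h compound exposure; RNA → oligo(dT) RT → PCR → 6-FAM primer extension → HpaI digest → CE fluorescence. Bidirectional curve fit vs DMSO. Background-control readout.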

[3] = ATG_TGFb_CIS: Attagene CIS-FACTORIAL HepG2 Assay for human Transforming Growth Factor (TGF) (AID 2282967; active = hit-call score of the fitted dose curve at least 0.9, where 1 is the maximum; inactive = score below 0.9); conditions: HepG2 Attagene CIS TGFb reporter, mRNA transcription; actives raise or lower the signal
In short: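 Transient MRTU transfection of HepG2 (FuGene 6). Dose 24 h. TriZol RNA, oligo(dT) RT, PCR, 6-FAM primer extension, HpaI cut, CE. Bidirectional fit, DMSO = baseline.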

[4] = ATG_VDRE_CIS: Attagene CIS-FACTORIAL HepG2 Assay for human Vitamin D Receptor Element (VDRE) (AID 2282968; active = hit-call score of the fitted dose curve at least 0.9, where 1 is the maximum; inactive = score below 0.9); conditions: HepG2 VDRE cis-reporter transcription, actives raise or lower the signal
In short: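 Compounds were applied for 24 h to HepG2 cells transfected with promoter-regulated reporter units. Total RNA was reverse-transcribed, and reporter amplicons were fluorescently labelled and sized by capillary electrophoresis.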

[5] = target: X-box-binding protein 1 (Homo sapiens) (UniProt P17861); experiment: ATG_Xbp1_CIS: Attagene CIS-FACTORIAL HepG2 Assay for human X-box Binding Protein 1 (XBP1) (AID 2282972; active = hit-call score of the fitted dose curve at least 0.9, where 1 is the maximum; inactive = score below 0.9); conditions: HepG2 XBP1 cis-element reporter, Attagene multiplex; actives raise or lower the signal
Sequence of X-box-binding protein 1 (Homo sapiens) (P17861 whole entry, looked up): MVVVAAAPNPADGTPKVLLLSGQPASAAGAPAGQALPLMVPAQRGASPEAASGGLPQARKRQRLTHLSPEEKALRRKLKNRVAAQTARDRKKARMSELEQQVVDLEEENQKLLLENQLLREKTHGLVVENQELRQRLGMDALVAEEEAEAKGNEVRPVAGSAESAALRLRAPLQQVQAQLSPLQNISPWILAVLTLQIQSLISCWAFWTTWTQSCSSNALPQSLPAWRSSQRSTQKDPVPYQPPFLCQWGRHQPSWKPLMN
In short: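 Multiplexed cis-reporter readout in transfected HepG2 liver cells. Exposure lasted 24 hours. Activity in either direction was fitted against DMSO as negative control and baseline.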

[6] = target: Glucocorticoid receptor (Homo sapiens) (UniProt P04150); experiment: ATG_GR_TRANS: Attagene TRANS-FACTORIAL HepG2 Assay for human Glucocorticoid Receptor (GR) (AID 2282978); conditions: HepG2 Attagene TRANS GR reporter, mRNA transcription;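 also: activators score as hits since higher reporter transcript over DMSO is fitted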
In short: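 Exogenous NR-GAL4 fusion activity was assessed through induced GAL4-UAS reporter transcripts in transfected human HepG2 cells, quantified after 24 h by RT-PCR and fluorescent capillary electrophoresis with DMSO as baseline.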

[7] = target: Bile acid receptor (Homo sapiens) (UniProt Q96RI1); experiment: ATG_FXR_TRANS: Attagene TRANS-FACTORIAL HepG2 Assay for Farnesoid X Receptor (FXR) (AID 2282979); conditions: HepG2 Attagene TRANS FXR-GAL4 reporter transcription;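 also: hits raise reporter mRNA above DMSO so AC50 marks FXR activation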
Sequence of Bile acid receptor (Homo sapiens) (Q96RI1 whole entry, looked up, the tested form may be a part): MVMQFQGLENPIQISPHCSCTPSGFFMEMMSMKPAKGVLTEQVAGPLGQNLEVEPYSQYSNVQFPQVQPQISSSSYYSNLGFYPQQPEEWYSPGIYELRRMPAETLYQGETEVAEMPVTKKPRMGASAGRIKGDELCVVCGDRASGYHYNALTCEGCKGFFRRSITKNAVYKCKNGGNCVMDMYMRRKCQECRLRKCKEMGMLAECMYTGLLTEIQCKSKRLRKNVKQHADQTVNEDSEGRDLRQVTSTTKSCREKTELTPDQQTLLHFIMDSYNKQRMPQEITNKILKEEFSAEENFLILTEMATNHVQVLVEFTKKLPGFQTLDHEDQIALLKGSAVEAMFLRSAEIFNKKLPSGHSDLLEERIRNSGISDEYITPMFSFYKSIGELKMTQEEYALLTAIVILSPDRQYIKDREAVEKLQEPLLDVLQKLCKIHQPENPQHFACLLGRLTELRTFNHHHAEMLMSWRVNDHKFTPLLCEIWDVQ
In short: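 Read-out: fluorescent reporter transcripts quantified by capillary electrophoresis after RT-PCR of total RNA. Source cells were HepG2 transiently carrying chimeric NR-GAL4 plus GAL4-UAS reporter units, dosed 24 h. Activity fitted upward relative to DMSO baseline.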

[8] = target: Hepatocyte nuclear factor 4-alpha (Homo sapiens) (UniProt P41235); experiment: ATG_HNF4a_TRANS: Attagene TRANS-FACTORIAL HepG2 Assay for human Hepatocyte Nuclear Factor 4 alpha (HNF4a) (AID 2282982); conditions: HepG2 HNF4a transactivation reporter, mRNA readout
Sequence of Hepatocyte nuclear factor 4-alpha (Homo sapiens) (P41235 whole entry, looked up, the tested form may be a part): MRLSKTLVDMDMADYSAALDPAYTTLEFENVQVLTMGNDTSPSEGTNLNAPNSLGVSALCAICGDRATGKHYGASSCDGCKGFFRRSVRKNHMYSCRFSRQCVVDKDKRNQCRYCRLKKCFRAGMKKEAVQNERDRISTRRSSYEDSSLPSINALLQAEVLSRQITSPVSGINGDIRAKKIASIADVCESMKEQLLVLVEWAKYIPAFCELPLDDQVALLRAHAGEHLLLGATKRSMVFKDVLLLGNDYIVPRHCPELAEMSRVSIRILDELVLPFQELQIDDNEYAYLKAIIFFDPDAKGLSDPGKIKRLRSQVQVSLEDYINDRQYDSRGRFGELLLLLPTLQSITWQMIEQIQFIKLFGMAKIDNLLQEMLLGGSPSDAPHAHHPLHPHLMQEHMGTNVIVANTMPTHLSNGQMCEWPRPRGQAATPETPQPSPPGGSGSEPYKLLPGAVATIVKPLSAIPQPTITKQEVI
In short: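 Endpoint reflects transcriptional activation of a GAL4-UAS reporter by an HNF4a-GAL4 chimera in transfected HepG2 cells, 24 h post-dosing. Fluorescence from RT-PCR products separated by capillary electrophoresis; DMSO baseline.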

[9] = ATG_M_32_TRANS: Attagene TRANS-FACTORIAL HepG2 Assay for M32 Transcription Factor (Internal Marker) (AID 2282984); conditions: HepG2 Attagene TRANS M32 internal marker reporter;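 also: transcript level of a background control reporter unit measured by RT-PCR and capillary electrophoresis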
In short: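 Internal-marker readout from a multiplexed transcription reporter panel. HepG2 cells were transfected with GAL4-UAS reporter units, treated 24 hours, and reporter transcript levels determined by fluorescence after RT-PCR and capillary separation.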

[10] = target: Transcriptional activator Myb (Homo sapiens) (UniProt P10242); experiment: ATG_Myb_CIS: Attagene CIS-FACTORIAL HepG2 Assay for human Myeloblastosis (Myb) Proto-Oncogene Transcription Factor (AID 2282986; active = hit-call score of the fitted dose curve at least 0.9, where 1 is the maximum; inactive = score below 0.9); conditions: HepG2 Attagene CIS-FACTORIAL Myb reporter transcription; actives raise or lower the signal
Sequence of Transcriptional activator Myb (Homo sapiens) (P10242 whole entry, looked up): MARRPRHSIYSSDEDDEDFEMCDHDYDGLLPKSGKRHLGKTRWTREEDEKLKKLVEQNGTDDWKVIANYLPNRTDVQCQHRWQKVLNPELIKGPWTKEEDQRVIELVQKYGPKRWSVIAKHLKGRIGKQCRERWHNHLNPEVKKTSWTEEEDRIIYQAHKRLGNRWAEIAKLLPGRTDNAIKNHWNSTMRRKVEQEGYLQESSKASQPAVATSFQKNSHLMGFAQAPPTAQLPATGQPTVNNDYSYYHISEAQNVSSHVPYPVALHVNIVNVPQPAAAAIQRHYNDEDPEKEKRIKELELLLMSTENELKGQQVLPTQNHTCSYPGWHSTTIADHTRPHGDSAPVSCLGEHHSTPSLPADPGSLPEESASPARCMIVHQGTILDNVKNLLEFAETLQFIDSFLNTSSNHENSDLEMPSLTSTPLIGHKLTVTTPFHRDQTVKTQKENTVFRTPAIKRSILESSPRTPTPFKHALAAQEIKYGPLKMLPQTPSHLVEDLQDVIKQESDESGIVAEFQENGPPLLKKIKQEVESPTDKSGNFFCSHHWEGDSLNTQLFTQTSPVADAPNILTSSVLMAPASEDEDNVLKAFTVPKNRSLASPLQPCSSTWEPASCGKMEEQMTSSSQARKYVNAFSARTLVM
In short: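 In this HepG2 transient-transfection format, cis-regulated reporter mRNA is quantified 24 h post-dosing by RT-PCR with capillary electrophoresis, fitted bidirectionally to DMSO baseline.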

[11] = target: Oxysterols receptor LXR-alpha (Homo sapiens) (UniProt Q13133); experiment: ATG_LXRa_TRANS: Attagene TRANS-FACTORIAL HepG2 Assay for human Liver X Receptor alpha (LXRa) (AID 2282980); conditions: HepG2 Attagene TRANS reporter, LXRa transactivation
Sequence of Oxysterols receptor LXR-alpha (Homo sapiens) (Q13133 whole entry, looked up, the tested form may be a part): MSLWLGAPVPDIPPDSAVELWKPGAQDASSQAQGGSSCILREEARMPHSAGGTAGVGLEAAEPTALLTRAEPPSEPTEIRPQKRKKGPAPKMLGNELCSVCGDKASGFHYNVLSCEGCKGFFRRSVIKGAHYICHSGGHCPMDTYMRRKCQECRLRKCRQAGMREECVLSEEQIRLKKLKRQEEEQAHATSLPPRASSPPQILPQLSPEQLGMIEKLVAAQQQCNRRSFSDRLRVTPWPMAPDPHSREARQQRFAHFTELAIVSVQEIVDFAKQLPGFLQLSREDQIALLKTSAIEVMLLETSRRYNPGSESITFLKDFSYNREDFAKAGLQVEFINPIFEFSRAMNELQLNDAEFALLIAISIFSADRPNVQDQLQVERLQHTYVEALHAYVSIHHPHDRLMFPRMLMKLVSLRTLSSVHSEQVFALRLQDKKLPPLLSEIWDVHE
In short: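 Read-out: reporter transcript levels by RT-PCR plus capillary electrophoresis, fluorescence intensity. Transiently transfected HepG2, exogenous NR-GAL4 chimera, GAL4-UAS reporters; 24 h compound exposure. Activity = increase over DMSO negative control.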

[12] = target: Oxysterols receptor LXR-beta (Homo sapiens) (UniProt P55055); experiment: ATG_LXRb_TRANS: Attagene TRANS-FACTORIAL HepG2 Assay for human Liver X Receptor beta (LXRb) (AID 2282981); conditions: HepG2 Attagene TRANS GAL4-LXRb reporter, mRNA
Sequence of Oxysterols receptor LXR-beta (Homo sapiens) (P55055 whole entry, looked up, the tested form may be a part): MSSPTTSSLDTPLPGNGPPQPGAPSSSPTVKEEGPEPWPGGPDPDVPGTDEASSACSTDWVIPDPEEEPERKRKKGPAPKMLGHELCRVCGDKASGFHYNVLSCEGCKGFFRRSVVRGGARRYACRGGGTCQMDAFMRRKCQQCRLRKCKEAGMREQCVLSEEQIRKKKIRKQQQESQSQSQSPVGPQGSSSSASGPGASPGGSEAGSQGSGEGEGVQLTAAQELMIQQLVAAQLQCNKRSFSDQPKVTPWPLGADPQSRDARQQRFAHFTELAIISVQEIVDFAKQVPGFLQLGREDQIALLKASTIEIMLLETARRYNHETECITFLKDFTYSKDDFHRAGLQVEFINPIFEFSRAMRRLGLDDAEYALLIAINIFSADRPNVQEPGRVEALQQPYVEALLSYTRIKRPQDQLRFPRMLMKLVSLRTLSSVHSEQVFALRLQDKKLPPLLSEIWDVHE
In short: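 Multiplexed reporter assay, HepG2, 24 h dosing. Fluorescence of labelled RT-PCR products after capillary electrophoresis gives transcript level; positive fitting direction relative to DMSO.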

[13] = ATG_GAL4_TRANS: Attagene TRANS-FACTORIAL HepG2 Assay for GAL4 (Internal Marker) (AID 2282976); conditions: HepG2 Attagene TRANS GAL4 internal marker reporter
In short: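 RT-PCR/capillary electrophoresis readout of reporter mRNA. HepG2, transient MRTU transfection (GAL4-UAS reporters), 24 h compound exposure. Background-control endpoint, positive direction vs DMSO baseline.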

[14] = ATG_M_06_TRANS: Attagene TRANS-FACTORIAL HepG2 Assay for M06 Transcription Factor (Internal Marker) (AID 2282983); conditions: HepG2 Attagene TRANS M06 internal marker reporter
In short: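 Read-out: fluorescent reporter cDNA fragments resolved by capillary electrophoresis after RT-PCR and HpaI cut. Source cells were HepG2 carrying transfected multi-reporter GAL4 constructs, dosed 24 h. Increase over DMSO control analysed.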

[15] = target: Nuclear receptor subfamily 4 group A member 2 (Homo sapiens) (UniProt P43354); experiment: ATG_NURR1_TRANS: Attagene TRANS-FACTORIAL HepG2 Assay for human Nuclear Receptor Related Protein 1 (NURR1) (AID 2282985); conditions: HepG2 Attagene TRANS reporter, mRNA readout
Sequence of Nuclear receptor subfamily 4 group A member 2 (Homo sapiens) (P43354 whole entry, looked up): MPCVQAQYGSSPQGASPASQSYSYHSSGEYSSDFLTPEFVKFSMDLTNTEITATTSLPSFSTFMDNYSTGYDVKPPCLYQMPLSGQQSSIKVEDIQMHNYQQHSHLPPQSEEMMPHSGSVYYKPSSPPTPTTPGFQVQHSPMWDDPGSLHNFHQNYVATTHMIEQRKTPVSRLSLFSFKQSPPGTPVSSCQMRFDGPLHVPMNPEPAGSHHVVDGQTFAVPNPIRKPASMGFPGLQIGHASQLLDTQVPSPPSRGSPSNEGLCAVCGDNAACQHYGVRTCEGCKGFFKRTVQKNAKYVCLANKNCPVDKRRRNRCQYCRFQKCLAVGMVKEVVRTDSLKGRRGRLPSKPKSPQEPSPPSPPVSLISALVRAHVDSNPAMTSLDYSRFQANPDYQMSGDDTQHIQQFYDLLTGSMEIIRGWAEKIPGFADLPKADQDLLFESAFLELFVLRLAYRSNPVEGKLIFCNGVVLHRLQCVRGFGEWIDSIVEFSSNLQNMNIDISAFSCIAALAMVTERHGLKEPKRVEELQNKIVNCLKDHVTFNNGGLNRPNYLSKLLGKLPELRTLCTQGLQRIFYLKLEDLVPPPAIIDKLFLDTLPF
In short: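 Endpoint: reporter mRNA increase relative to DMSO. HepG2 cells transfected with reporter units, treated 24 h; RNA processed by RT-PCR, labelling, HpaI digestion and capillary electrophoresis.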

[16] = target: Nuclear receptor subfamily 1 group I member 3 (Homo sapiens) (UniProt Q14994); experiment: ATG_CAR_TRANS: Attagene TRANS-FACTORIAL HepG2 Assay for human Constitutive Androstane Receptor (CAR) (AID 2282969); conditions: HepG2 Attagene TRANS-FACTORIAL CAR reporter;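 also: activators raise reporter mRNA above DMSO so AC50 marks induction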
Sequence of Nuclear receptor subfamily 1 group I member 3 (Homo sapiens) (Q14994 whole entry, looked up, the tested form may be a part): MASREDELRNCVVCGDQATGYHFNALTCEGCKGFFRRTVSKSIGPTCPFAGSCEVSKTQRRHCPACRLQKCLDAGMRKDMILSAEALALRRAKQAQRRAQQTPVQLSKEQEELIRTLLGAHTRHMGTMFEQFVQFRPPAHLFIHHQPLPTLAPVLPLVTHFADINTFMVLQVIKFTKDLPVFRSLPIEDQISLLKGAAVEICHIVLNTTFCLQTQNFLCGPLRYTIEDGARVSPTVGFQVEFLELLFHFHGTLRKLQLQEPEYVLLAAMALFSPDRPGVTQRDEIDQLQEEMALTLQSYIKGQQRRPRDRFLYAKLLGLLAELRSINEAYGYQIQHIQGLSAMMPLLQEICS
In short: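 Transiently transfected HepG2, multiplex TRANS reporters (CAR-Gal4 chimera driving GAL4-UAS reporter). 24 h dosing. Readout: reporter transcript by RT-PCR + capillary electrophoresis, fluorescence intensity; positive direction vs DMSO.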

[17] = target: Estrogen receptor (Homo sapiens) (UniProt P03372); experiment: ATG_ERa_TRANS: Attagene TRANS-FACTORIAL HepG2 Assay for human Estrogen Receptor alpha (ERa) (AID 2282970); conditions: HepG2 Attagene TRANS ERa GAL4 reporter, mRNA
Sequence of Estrogen receptor (Homo sapiens) (P03372 whole entry, looked up, the tested form may be a part): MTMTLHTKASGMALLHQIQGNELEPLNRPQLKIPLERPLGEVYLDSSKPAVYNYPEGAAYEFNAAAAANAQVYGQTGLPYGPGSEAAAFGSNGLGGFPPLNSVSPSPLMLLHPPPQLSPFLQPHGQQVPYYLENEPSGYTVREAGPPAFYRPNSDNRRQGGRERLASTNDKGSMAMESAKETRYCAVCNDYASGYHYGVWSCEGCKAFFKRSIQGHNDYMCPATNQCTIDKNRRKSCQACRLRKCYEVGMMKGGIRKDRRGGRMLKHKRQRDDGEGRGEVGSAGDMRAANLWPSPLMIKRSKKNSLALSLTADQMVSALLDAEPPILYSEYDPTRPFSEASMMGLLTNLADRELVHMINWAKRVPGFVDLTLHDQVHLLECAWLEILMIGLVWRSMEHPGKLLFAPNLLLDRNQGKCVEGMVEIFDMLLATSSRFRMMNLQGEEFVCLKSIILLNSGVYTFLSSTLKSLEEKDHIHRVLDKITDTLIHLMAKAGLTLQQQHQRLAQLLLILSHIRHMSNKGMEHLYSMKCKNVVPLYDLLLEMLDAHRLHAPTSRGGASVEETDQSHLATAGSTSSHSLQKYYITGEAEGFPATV
In short: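 Reporter mRNA induction after 24 hours, detected by fluorescent RT-PCR and capillary electrophoresis, gives the read-out. Cells are HepG2 transiently transfected with GAL4-UAS reporter transcription units responding to chimeric NR-Gal4. Activity is taken as gain of signal over DMSO baseline.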

[18] = ATG_M_19_TRANS: Attagene TRANS-FACTORIAL HepG2 Assay for M19 Transcription Factor (Internal Marker) (AID 2282974); conditions: HepG2 Attagene TRANS-FACTORIAL M19 internal marker reporter
In short: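 Using RT-PCR and capillary electrophoresis, reporter mRNA from transiently transfected human HepG2 cells was quantified following 24 h exposure; activity was fitted in the positive direction against DMSO.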

[19] = target: Steroid hormone receptor ERR1 (Homo sapiens) (UniProt P11474); experiment: ATG_ERRa_TRANS: Attagene TRANS-FACTORIAL HepG2 Assay for human Estrogen-Related Receptor alpha (ERRa) (AID 2282971); conditions: HepG2 Attagene TRANS reporter, ERRa transactivation
Sequence of Steroid hormone receptor ERR1 (Homo sapiens) (P11474 whole entry, looked up, the tested form may be a part): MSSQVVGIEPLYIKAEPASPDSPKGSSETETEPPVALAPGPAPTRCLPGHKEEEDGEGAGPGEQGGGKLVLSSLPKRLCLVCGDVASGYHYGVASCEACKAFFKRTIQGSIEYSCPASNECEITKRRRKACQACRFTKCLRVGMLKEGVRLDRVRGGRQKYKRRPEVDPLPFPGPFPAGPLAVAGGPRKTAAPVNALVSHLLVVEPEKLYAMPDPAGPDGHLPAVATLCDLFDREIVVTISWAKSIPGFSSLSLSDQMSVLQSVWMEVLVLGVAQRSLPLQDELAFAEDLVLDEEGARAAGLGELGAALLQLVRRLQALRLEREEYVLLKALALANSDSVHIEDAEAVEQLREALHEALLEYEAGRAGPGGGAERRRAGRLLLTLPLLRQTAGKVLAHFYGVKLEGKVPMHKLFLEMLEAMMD
In short: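 Transfected HepG2, 24 h dosing, ERRa-Gal4 chimera driving GAL4-UAS reporter. Readout: reporter mRNA via RT-PCR plus capillary electrophoresis (fluorescence). Positive direction vs DMSO control.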

Measured: AC50

O=C1OCc2ccccc21
inactive: [1] | [2] | [3] | [4] | [5] | [6] | [7] | [8] | [9] | [10]

CCC(C)(C)c1cc(O)c(C(C)(C)CC)cc1O
active: [1] 27.4 µM | [3] 146 µM | [4] 19.8 µM | [5] 5.91 µM | [7] 3.06 µM | [10] 9.69 µM
inactive: [2] | [6] | [11] | [12]

CC(=O)CC(=O)N(C)C
not listed: [11] | [16] | [17] | [18] | [19]
inactive: all other assays above

Nc1ccc(N)c([N+](=O)[O-])c1
active: [17] 37.8 µM [middle of 5 runs]
not listed: [4] | [7] | [8] | [13] | [15] | [19]
inactive: all other assays above

CC(=O)CCC(=O)O
inactive: [1] | [2] | [3] | [4] | [5] | [18] | [6] | [11] | [9] | [10]

OCC=Cc1ccccc1
inactive: [1] | [2] | [3] | [4] | [5] | [11] | [12] | [8] | [15] | [10]

CCCCCCC(C)O (stereo not given)
not listed: [7] | [11] | [15] | [16] | [17] | [19]
inactive: all other assays above

CCCOC(=O)CC
not listed: [7] | [16] | [17] | [19]
inactive: all other assays above

CCC(=O)OCC=Cc1ccccc1
inactive: [1] | [2] | [3] | [4] | [5] | [7] | [12] | [8] | [9] | [10]

NC(N)=S
inactive: [1] | [2] | [3] | [4] | [5] | [6] | [11] | [8] | [14] | [10]

CC(=O)CC(C)(C)C1CCCCC1
not listed: [4] | [6] | [7] | [11] | [12] | [14] | [15]
inactive: all other assays above

CC1=CCC(=C(C)C)CC1
active: [17] 33.3 µM
not listed: [4] | [6] | [7] | [9] | [14] | [19]
inactive: all other assays above

Reference: PubChem BioAssay (EPA / NIEHS)
